The structures appear in SMILES notation. Where “and” joins values, the source holds several entries; their conditions need not be identical. Equal values may be shown once. Results filed as inconclusive are left out. Calls of active or inactive are those of the source. Rule as the data show it, unless noted: active = inhibition above about 80%; inactive = the rest.

The nature of test [1]: galactose survival enhancers in mitochondrial complex I cybrids – cell-based, galactose medium, ATP luminescence, primary screen (AID 1645843;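 active = z-score of at least 1.8 in each of two replicates, scored against plate mean and spread of sample wells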;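 also: positive z means more ATP and so rescue of galactose-driven cybrid death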). The following applies: complex I mutant cybrid cells, 72 h, stronger effect = higher value.
The nature of test [2]: growth inhibition, single agents and combos, LFS_MB_1R, cell-based, cisplatin or BGB combos, synergistic combos for chromothripsis tumors (AID 1671452).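 Also: cells exposed for 96 hours before readout.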 The settings on record: LFS_MB_1R medulloblastoma cells, stronger effect = higher value.
Test [3] can be described thus: growth inhibition, single agents and combos, CRL2098, cell-based, BGB or cisplatin IC20 combos, synergistic combos for chromothripsis tumors (AID 1671454).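 Also: cells exposed for 96 h before readout; 0% = vehicle DMSO and 100% = killing by high DMSO.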 The settings on record: CRL2098 osteosarcoma cells, drug combinations, stronger effect = higher value.
Test [4] can be described thus: growth inhibition, single agents and combos, HD-MB03, cell-based, BGB or cisplatin IC20 combos, synergistic combos for chromothripsis tumors (AID 1671455; in the data active = inhibition above about 83%;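 also: 0% = vehicle DMSO and 100% = high DMSO as cytotoxic control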). The following applies: HD-MB03 medulloblastoma cells, stronger effect = higher value.
Test [5] is described as follows: growth inhibition, single agents and combos, UWB1.289, cell-based, BGB or cisplatin combos, synergistic combos for chromothripsis tumors (AID 1671456).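 Also: cells exposed to compound for four days; 0% = vehicle DMSO and 100% = killing by high DMSO.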 The settings on record: UWB1.289 ovarian carcinoma cells, stronger effect = higher value.
A short description of test [6]: growth inhibition, single agents and combos, LFS_MB_2R, cell-based, cisplatin combos, synergistic combos for chromothripsis tumors (AID 1671457).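 Also: cells exposed to compound for four days before readout.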 The settings on record: LFS_MB_2R medulloblastoma cells, stronger effect = higher value.
Test [7] is described as follows: UWB1.289_BRCA1 ovarian cancer growth, cell-based, BGB or cisplatin combinations (AID 1671459). The settings on record: UWB1.289 BRCA1 ovarian carcinoma, drug combinations, stronger effect = higher value.
Test [8] is described as follows: drug combination toxicity in non-malignant astrocytes – cell-based, BGB or cisplatin IC20 combos, cytotoxicity control for chromothriptic childhood tumor combination screen (AID 1671460).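 Also: cells exposed to compounds for 96 hours before viability readout; 0% = vehicle and 100% = killing control.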 The following applies: Human astrocytes, viability inhibition, drug combinations, at 0.5 µM, stronger effect = higher value.
Test [9] can be described thus: BT084 cell growth, single and combined drugs, ICGC_MB145, cisplatin and BGB IC40 combos (AID 1671461).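 Also: cells exposed to drugs for 96 hours; 0% = vehicle DMSO and 100% = high DMSO full killing control.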 The settings on record: BT084 medulloblastoma cells, drug combinations, stronger effect = higher value.
Test [10] is described as follows: RCMB18 cell growth, single agent and combined, cisplatin and BGB IC40 combos (AID 1671462).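 Also: cells exposed to compound for four days.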 The settings on record: RCMB18 medulloblastoma cells, stronger effect = higher value.
Test [11] can be described thus: CRL1545 cell growth, single agent and combined, cisplatin and BGB IC20 combos (AID 1671464).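 Also: cells exposed to compound for 96 hours before readout; 0% = vehicle DMSO and 100% = high DMSO killing control.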 The settings on record: CRL1545 osteosarcoma cells, stronger effect = higher value.
The target in test [12] is Mitogen-activated protein kinase 7 (Homo sapiens) (UniProt Q13164). The test can be described thus: Gal4-ERK5 driven luciferase induction – cell-based, HTS, primary screen (AID 1508626;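 active = luciferase signal above three times the same-plate solvent-only control wells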;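 also: luciferase driven by Gal4-ERK5 fusion binding five Gal4 sites before minimal TATA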). The following applies: HeLa Gal4-ERK5 transactivation, 18 h, at 5 µM, stronger effect = higher value.
The target of test [13] is ATP-dependent translocase ABCB1 (Homo sapiens) (UniProt P08183). The test can be described thus: P-glycoprotein substrate transport blockade – cell-based (AID 377; in the data active = fluorescence slope change above about 50%). The following applies: MDR1-expressing cells, fluorescent substrate accumulation slope; stronger effect = higher value; concentration not given here.
Where [14] appears, read: measured here: combination with BGB IC40, at 0.05 µM.
The mark [15] stands for this setting: measured here: combination with cisplatin, at 0.5 µM.
[16] abbreviates: measured here: combination with cisplatin, at 5 µM.
Where [17] appears, read: measured here: combination with BGB at IC20, at 0.5 µM.
Where [18] appears, read: measured here: combination with cisplatin at IC20, at 0.5 µM.
The mark [19] stands for this setting: measured here: combo with BGB at IC20, at 0.5 µM.
The mark [20] stands for this setting: measured here: combo with cisplatin at IC20, at 0.5 µM.
Setting [21] is: measured here: inhibition with BGB combination, at 0.05 µM.
The mark [22] stands for this setting: measured here: inhibition with cisplatin combination, at 0.05 µM.
Where [23] appears, read: BGB combination, concentration series, at 5 µM.
The mark [24] stands for this setting: cisplatin combination, concentration series, at 5 µM.
The mark [25] stands for this setting: measured here: combo with BGB IC20.
Setting [26] is: measured here: combo with cisplatin IC20.
The mark [27] stands for this setting: cisplatin combination, at 0.5 µM.
Setting [28] is: measured here: BGB IC40 combination 0.05 uM, at 0.05 µM.
Where [29] appears, read: measured here: BGB IC40 combination, at 0.05 µM.
Setting [30] is: measured here: with BGB IC20 combination, at 0.5 µM.
Setting [31] is: measured here: with cisplatin IC20 combination, at 0.5 µM.

Sequence of ATP-dependent translocase ABCB1 (Homo sapiens) (P08183 whole entry, looked up): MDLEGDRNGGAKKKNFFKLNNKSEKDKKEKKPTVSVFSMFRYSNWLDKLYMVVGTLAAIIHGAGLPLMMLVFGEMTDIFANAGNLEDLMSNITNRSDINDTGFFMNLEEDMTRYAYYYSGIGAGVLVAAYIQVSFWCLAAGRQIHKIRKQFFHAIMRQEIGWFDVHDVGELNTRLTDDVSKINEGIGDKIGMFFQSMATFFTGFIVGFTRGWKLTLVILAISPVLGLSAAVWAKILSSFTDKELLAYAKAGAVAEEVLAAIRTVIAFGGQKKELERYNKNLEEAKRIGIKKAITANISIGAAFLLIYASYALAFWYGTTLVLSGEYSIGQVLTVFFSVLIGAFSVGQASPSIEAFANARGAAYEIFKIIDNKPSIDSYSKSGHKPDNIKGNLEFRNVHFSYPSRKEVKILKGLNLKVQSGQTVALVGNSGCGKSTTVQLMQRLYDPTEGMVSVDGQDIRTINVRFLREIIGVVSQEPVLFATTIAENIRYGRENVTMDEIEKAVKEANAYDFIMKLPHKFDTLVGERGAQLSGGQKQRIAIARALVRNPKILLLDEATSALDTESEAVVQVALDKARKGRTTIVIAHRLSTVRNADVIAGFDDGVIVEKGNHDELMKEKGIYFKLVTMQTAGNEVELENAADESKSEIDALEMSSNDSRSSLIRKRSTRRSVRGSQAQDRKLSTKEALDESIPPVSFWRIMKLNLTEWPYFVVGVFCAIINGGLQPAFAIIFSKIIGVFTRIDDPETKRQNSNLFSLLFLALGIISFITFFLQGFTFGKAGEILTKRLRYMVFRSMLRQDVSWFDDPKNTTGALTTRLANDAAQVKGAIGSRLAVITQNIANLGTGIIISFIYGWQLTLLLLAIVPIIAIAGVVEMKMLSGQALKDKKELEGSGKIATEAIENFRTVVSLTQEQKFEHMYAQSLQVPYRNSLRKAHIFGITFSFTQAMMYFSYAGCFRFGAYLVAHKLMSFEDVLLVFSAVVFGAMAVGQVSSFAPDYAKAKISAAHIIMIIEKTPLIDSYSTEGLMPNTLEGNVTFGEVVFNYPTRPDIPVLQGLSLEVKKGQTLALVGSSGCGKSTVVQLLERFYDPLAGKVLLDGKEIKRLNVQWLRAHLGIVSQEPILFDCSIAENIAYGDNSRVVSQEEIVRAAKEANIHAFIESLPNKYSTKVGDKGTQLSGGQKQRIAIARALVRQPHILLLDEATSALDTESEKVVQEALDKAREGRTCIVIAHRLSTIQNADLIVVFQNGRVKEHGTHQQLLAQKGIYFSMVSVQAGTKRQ
Sequence of Mitogen-activated protein kinase 7 (Homo sapiens) (Q13164 whole entry, looked up, the tested form may be a part): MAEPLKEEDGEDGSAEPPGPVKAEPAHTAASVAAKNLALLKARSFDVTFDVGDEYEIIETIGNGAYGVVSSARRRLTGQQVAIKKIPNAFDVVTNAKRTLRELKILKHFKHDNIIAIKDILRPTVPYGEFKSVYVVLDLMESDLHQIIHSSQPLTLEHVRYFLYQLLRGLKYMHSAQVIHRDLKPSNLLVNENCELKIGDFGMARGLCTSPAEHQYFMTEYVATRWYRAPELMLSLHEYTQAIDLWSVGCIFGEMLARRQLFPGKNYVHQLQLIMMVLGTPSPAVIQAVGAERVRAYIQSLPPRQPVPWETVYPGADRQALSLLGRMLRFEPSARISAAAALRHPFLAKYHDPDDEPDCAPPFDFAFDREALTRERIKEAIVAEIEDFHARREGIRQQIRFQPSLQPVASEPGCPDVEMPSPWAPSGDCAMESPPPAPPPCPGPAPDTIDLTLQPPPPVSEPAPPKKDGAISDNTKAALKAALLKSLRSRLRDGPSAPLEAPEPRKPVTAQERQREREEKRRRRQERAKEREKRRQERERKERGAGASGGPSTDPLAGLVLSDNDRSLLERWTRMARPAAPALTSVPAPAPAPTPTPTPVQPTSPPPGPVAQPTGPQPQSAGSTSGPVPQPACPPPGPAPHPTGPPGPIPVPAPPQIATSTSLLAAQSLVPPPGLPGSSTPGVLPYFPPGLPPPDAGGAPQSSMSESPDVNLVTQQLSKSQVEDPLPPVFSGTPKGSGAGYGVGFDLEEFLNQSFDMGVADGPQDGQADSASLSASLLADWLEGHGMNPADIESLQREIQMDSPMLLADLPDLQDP

Broadly, the inhibition is the drop in the measured response relative to a control, in per cent. In the case of `Nc1ccc2cc3ccc(N)cc3nc2c1`, the z-score in test [1] was -2.66 (inactive). Besides, the inhibition in [2] (at 0.5 µM) was -22.9% (inactive); in test [2] (setting [14]), -30.9%; in test [2] (setting [15]) it was -45.7%; in test [2] (setting [16]), 99.1%; in [3] (at 0.5 µM), -33.9% (inactive); in test [3] (setting [17]), -34.4%. The inhibition was -50.2% in test [3] (setting [18]); -6.54% (inactive) in [4] (at 0.5 µM); 19.2% in test [4] (setting [19]); -34.6% in test [4] (setting [20]); -1.27% (inactive) in test [5] (at 0.5 µM); -20.6% in [5] (setting [21]). The inhibition was -13.2% in test [5] (setting [22]); -9.07% (inactive) in test [6] (at 0.5 µM); -2.23% in [6] (setting [15]); 84.3% in test [6] (setting [16]); 100% in test [7] (setting [23]); -1.03% (inactive) in test [7] (at 0.5 µM). Moreover, the inhibition in test [7] (setting [24]) is 115%; in test [8], -4.99% (inactive); in test [8] (setting [25]) it was 0.031%; in test [8] (setting [26]), -30.9%; in [9] (at 0.5 µM), -51.8% (inactive); in test [9] (setting [27]), -55.3%. Also, the inhibition in test [9] (cisplatin combination, at 5 µM) is 80.4%; in test [9] (setting [28]) it was -6.84%; in test [9] (single agent, at 5 µM), 89.8%; in test [10] (at 0.5 µM) it was -8.62% (inactive); in test [10] (cisplatin combo, at 5 µM) it was 83.1%; in [10] (setting [29]), 9.55%. Also, the inhibition in [10] (setting [15]) is -20.8%; in test [10] (single agent, at 5 µM) it was 73.5%; in test [11] (at 0.5 µM), -34.4% (inactive); in test [11] (setting [30]) it was -17.3%; in [11] (setting [31]), -43%; in test [11] (single agent, at 0.05 µM) it was -52.5%. For the same molecule, the inhibition in test [11] (single agent, at 5 µM) is 100%.
With `O=c1cc[nH]c(=O)[nH]1`, the inhibition in test [2] (at 0.5 µM) is -40% (inactive); in test [2] (setting [14]), -59%; in [2] (setting [15]), -48%; in [2] (setting [16]), -36.2%; in [3] (at 0.5 µM), -92.2% (inactive); in test [3] (setting [17]) it was -94.9%. Also, the inhibition in [3] (setting [18]) is -107%; in test [4] (at 0.5 µM), -17.8% (inactive); in test [4] (setting [19]) it was -14.7%; in test [4] (setting [20]), -22.4%; in test [5] (at 0.5 µM), -18% (inactive); in test [5] (setting [21]), -36%. Moreover, the inhibition in test [5] (setting [22]) is -27.8%; in test [6] (at 0.5 µM), -17.4% (inactive); in [6] (setting [15]), -11.9%; in [6] (setting [16]) it was -19.1%; in test [7] (setting [23]), -12.9%; in [7] (at 0.5 µM), -25% (inactive). Further, the inhibition in [7] (setting [24]) is -6.49%; in test [8], -8.86% (inactive); in test [8] (setting [25]), 4.39%; in test [8] (setting [26]), -31.7%; in [9] (at 0.5 µM), -12.8% (inactive); in test [9] (setting [27]), -14.2%. Further, the inhibition was -53.2% in test [9] (cisplatin combination, at 5 µM); -11.4% in [9] (setting [28]); -17.3% in test [9] (single agent, at 5 µM); -17.6% (inactive) in test [10] (at 0.5 µM); -19.1% in [10] (cisplatin combo, at 5 µM); -3.59% in test [10] (setting [29]). For the same molecule, the inhibition is -29.1% in [10] (setting [15]); -18.8% in [10] (single agent, at 5 µM); -72% (inactive) in [11] (at 0.5 µM); -50.2% in test [11] (setting [30]); -82.8% in test [11] (setting [31]); 4.62% in test [11] (single agent, at 0.05 µM). Also, the inhibition in [11] (single agent, at 5 µM) was -35%.
For `O=C(CCCN1CCC(O)(c2ccc(Br)cc2)CC1)c1ccc(F)cc1`, the luciferase signal in [12] is 52 AU (inactive).
On to `CN1C(=O)OC(C)(C)C1=O`, for which the fluorescence slope change in test [13] was 1.5% (inactive).
Consider `N=C(N)N1CCc2ccccc2C1`, for which the z-score in test [1] is 0.125 (inactive).
As to `COc1cc(C(=O)N2CCOCC2)cc(OC)c1OC`, the luciferase signal in test [12] was 48 AU (inactive).
For the molecule `CC(=O)Oc1cc(C(C)C)c(OCCN(C)C)cc1C`, the z-score in test [1] is 0.335 (inactive).
For the molecule `O=C(Oc1ccccc1C(=O)O)c1ccccc1O`, the luciferase signal in test [12] was 64 AU (inactive).
In the case of `CCOc1nc2cccc(C(=O)O)c2n1Cc1ccc(-c2ccccc2-c2nn[nH]n2)cc1`, in test [1], the z-score was 0.64 (inactive).
Turning to `O=C(Oc1cccc2cccnc12)c1ccccc1`, the luciferase signal in test [12] was 44 AU (inactive).
For the molecule `O=C(N/N=C/c1ccc([N+](=O)[O-])o1)c1ccc(O)cc1`, the fluorescence slope change in test [13] is -24% (inactive).
In the case of `CN(C(=O)CN(CCO)CC(=O)N(C)C(C)(C)Cc1ccccc1)C(C)(C)Cc1ccccc1`, the luciferase signal in test [12] is 32 AU (inactive).
As for `CN(C(=O)C(Cl)Cl)c1ccc(OC(=O)c2ccco2)cc1`, the luciferase signal in test [12] was 44 AU (inactive).
Same read-out and setting: the same measure for `CC1CC(OC(=O)c2ccccc2O)CC(C)(C)C1` (stereo not drawn): 140 AU (inactive).
For the molecule `CN1CCC(=C2c3ccccc3CCc3cccnc32)CC1`, the z-score in test [1] was 0.04 (inactive).
Take `CC1CCc2c(N3CCC(O)CC3)c(F)cc3c(=O)c(C(=O)O)cn1c23` (stereo not drawn): the z-score in test [1] is 1.2 (inactive).
In the case of `CNCCc1ccccn1`, the fluorescence slope change in [13] is 28.1% (inactive). For the same molecule, the luciferase signal in [12] is 64 AU (inactive).
For the molecule `CC(=O)CC(c1ccc([N+](=O)[O-])cc1)c1c(O)c2ccccc2oc1=O` (stereo not drawn), the fluorescence slope change in test [13] was 22.3% (inactive).
With `CCN(CC)CCc1nc(-c2ccccc2)no1`, in test [13], the fluorescence slope change was 14.4% (inactive).
`CCOc1ccc2nc(S(N)(=O)=O)sc2c1`: the luciferase signal in test [12] is 40 AU (inactive).
Turning to `Oc1c(I)cc(Cl)c2cccnc12`, the luciferase signal in [12] was 52 AU (inactive).
Turning to `CC(C(=O)O)c1ccc2c(c1)Cc1cccnc1O2` (stereo not drawn), the z-score in [1] is 0.415 (inactive).
Take `CCCCOc1cc(C(=O)OCCN(CC)CC)ccc1N`: the z-score in [1] is 0.26 (inactive).
Take `O=C(Nc1ccccc1)OCC(CN1CCCCC1)OC(=O)Nc1ccccc1` (stereo not drawn): the fluorescence slope change in test [13] was 147% (active).
For `CC(C)(C)C(=O)C(Oc1ccc(Cl)cc1)n1ccnc1` (stereo not drawn), in test [1], the z-score is -0.18 (inactive).
Consider `Cc1ncc(CO)c(CO)c1O`, for which the luciferase signal in test [12] was 160 AU (inactive).
In the case of `C[C@@H](O)[C@H]1C(=O)N2C(C(=O)O)=C(SCCN=CN)C[C@H]12`, the z-score in test [1] was -0.195 (inactive) and 0.375 (inactive).
For `CCCCOC(=O)c1ccc(O)cc1`, the luciferase signal in [12] is 88 AU (inactive).
As for `OC1(c2ccc(Cl)c(C(F)(F)F)c2)CCN(CCCC(c2ccc(F)cc2)c2ccc(F)cc2)CC1`, in test [12], the luciferase signal is 60 AU (inactive).
`CCCCCCC[N+](CC)(CC)CCCCc1ccc(Cl)cc1`: the fluorescence slope change in test [13] is 178% (active).
For the molecule `CC(=O)N[C@@H](CC(C)C)C(=O)O`, the luciferase signal in test [12] was 56 AU (inactive).
Consider `Cc1cccc(C)c1NC(=O)CN1CCN(CCCC(c2ccc(F)cc2)c2ccc(F)cc2)CC1`, for which the fluorescence slope change in test [13] was 64.3% (active).
`O=C(OOC(=O)c1ccccc1)c1ccccc1`: the luciferase signal in [12] is 104 AU (inactive).
Take `O=C1c2ccccc2C(=O)C1c1ccc(Br)cc1`: the luciferase signal in [12] was 56 AU (inactive).

The values above are taken from PubChem BioAssay.
